Results published in PubChem BioAssay AID504379 (National Center for Advancing Translational Sciences (NCATS), 2011).
Calls of active or inactive are those of the source. How the calls were made is not given here.

Target: Thyrotropin receptor (Homo sapiens) (UniProt P16473)
Test: Concentration-response assay for inverse agonists of the thyroid stimulating hormone receptor: ELISA activity detection
Details: HEK293-TSHR basal cAMP, ELISA chemiluminescence, 1 h
Source text: TSH is an alpha/beta heterodimeric glycoprotein hormone secreted from the anterior pituitary gland which belongs to the glycoprotein hormone family. The actions of TSH are mediated by a seven-transmembrane receptor, which upon TSH binding couples preferentially to the G-alpha (s) protein (Gs), resulting in activation of adenylate cyclase and increase in cyclic adenosine 3', 5' monophosphate (cAMP). The TSH receptor (THSR) is mainly expressed in thyroid follicular cells and regulates their growth and function. This cell based assay was conducted on a TSHR transfected HEK 293 cell line, measuring cAMP stimulation using antibody-based Homogeneous Time Resolved Fluorescence (HTRF). Our goal is to identify small molecules that will inhibit (antagonize) the thyroid-stimulating hormone receptor (TSHR), a member of the 7 transmembrane-spanning receptor (7TMR) family of cell surface receptors. TSHR-mediated hyperthyroidism is important in thyroid pathology. The development of small molecule antagonists of TSHR may lead to therapeutic approaches for TSHR-mediated hyperthyroidism caused by constitutively activating mutations or stimulating auto-antibodies associated with Graves' disease. Graves' disease is the leading cause of hyperthyroidism and is caused by autoantibodies that stimulate TSHR (TsAbs) causing thyroid growth and unregulated overproduction of thyroid hormones and existing treatments have liabilities (agranulocytosis). In addition, TSHRs are known to be expressed in multiple extrathyroidal tissues including bone, brain, kidney, testis, fat and cells of the immune system but the role of the TSHR in these tissues is not clear. Therefore, TSHR antagonists/inverse agonists could be used as probes of extrathyroidal TSHR function. Finally, TSHR inverse agonists, which are a subclass of antagonists that inhibit agonist-independent (or basal or constitutive) TSHR signaling, could be used to inhibit TSH-independent signaling in patients with recurrent or metastatic thyroid cancer who are receiving thyroid hormone to suppress TSH. A confirmatory assay of TSHR inverse agonists was conducted on a HEK 293 cell line stably expressing the TSHR, using an ELISA based cAMP competition assay using cAMP-Screen Direct System (Applied Biosystems, Foster City, CA) to measure cAMP stimulation.
Transiently transfected HEK-EM 293 cells or cells stably expressing TSHRs were seeded into 96-well plates at a density of 7 x10^4 cells per well in DMEM containing 10% FBS. Cells were cultured for 24 h before incubation for 20 min in HBSS/10 mM HEPES (pH 7.4). To determine basal cAMP production, cells were incubated for 1 h at 37 C in a humidified incubator in HBSS/HEPES containing 1mM IBMX (Sigma Chemical Co., St. Louis, MO) in the presence or absence of compound. The levels of cAMP in cells incubated in HBSS/HEPES without IBMX were subtracted in all experiments. After aspiration of the incubation medium, cells were lysed using lysis buffer of the cAMP-Screen Direct system (Applied Biosystems, Foster City, CA). The cAMP content of the cell lysate was determined using the method described in the manufacturer's protocol. The chemiluminescence signal was measured in a VICTOR3 V 1420 multilabel counter (PerkinElmer, Norwalk, CT). The potency (IC50) of the ligands were obtained from dose-response curves by data analysis with GraphPad Prism 4 for Windows.

Sequence of Thyrotropin receptor (Homo sapiens) (P16473 whole entry, looked up): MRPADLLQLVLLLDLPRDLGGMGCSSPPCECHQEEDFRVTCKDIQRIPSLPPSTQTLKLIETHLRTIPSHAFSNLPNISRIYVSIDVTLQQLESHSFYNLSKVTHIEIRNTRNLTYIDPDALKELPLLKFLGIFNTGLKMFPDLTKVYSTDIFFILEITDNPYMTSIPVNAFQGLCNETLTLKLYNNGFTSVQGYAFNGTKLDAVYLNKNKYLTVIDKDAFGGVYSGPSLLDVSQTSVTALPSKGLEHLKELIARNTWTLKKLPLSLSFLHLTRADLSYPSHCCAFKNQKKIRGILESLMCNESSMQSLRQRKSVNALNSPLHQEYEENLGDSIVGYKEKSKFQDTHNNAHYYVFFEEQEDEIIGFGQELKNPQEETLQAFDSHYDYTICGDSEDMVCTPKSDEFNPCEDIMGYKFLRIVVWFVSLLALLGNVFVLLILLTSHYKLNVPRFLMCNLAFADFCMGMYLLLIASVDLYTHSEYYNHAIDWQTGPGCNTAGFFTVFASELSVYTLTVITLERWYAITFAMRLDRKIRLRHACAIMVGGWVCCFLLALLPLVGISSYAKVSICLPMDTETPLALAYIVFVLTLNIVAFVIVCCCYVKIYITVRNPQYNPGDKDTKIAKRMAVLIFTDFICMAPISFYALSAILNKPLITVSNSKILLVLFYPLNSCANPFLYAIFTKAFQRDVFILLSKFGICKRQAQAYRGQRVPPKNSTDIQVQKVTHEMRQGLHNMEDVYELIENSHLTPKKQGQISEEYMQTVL

SMILES | outcome | IC50
COc1ccc(C2Nc3ccccc3C(=O)N2Cc2ccco2)cc1CSc1c(C)cccc1C (stereo unspecified) | inactive | –
COc1ccc(C2Nc3ccccc3C(=O)N2Cc2ccccn2)cc1COc1c(C)cccc1C (stereo unspecified) | inactive | –
COc1ccc(C2Nc3cccc(O)c3C(=O)N2Cc2ccco2)cc1COc1c(C)cc(NC(C)=O)cc1C (stereo unspecified) | inactive | –
COc1ccc(C2Nc3ccccc3C(=O)N2Cc2cccs2)cc1COc1c(C)cccc1C (stereo unspecified) | inactive | –
COc1ccc(C2Nc3ccccc3C(=O)N2Cc2ccco2)cc1COc1ccccc1C (stereo unspecified) | inactive | –
COc1ccc(C2Nc3ccccc3C(=O)N2Cc2cccnc2)cc1COc1c(C)cccc1C (stereo unspecified) | – | 7 µM (active)
COc1ccc(C2Nc3ccccc3C(=O)N2Cc2ccc(C)o2)cc1COc1c(C)cccc1C (stereo unspecified) | inactive | –
Cc1cccc(C)c1OCc1cccc(C2Nc3ccccc3C(=O)N2Cc2ccco2)c1 (stereo unspecified) | – | 5 µM (active)
COc1ccc(C2Nc3ccccc3C(=O)N2Cc2ccccc2)cc1COc1c(C)cccc1C (stereo unspecified) | inactive | –
CCc1cccc(CC)c1OCc1cc(C2Nc3ccccc3C(=O)N2Cc2ccco2)ccc1OC (stereo unspecified) | – | 11 µM (active)
COc1ccc(C2Nc3ccccc3C(=O)N2Cc2ccco2)cc1COc1c(C)cc(NC(C)=O)cc1C (stereo unspecified) | – | 6 µM (active)
